Read-out in assay [1]: Tumor necrosis factor receptor superfamily member 6 (Homo sapiens) (UniProt P25445)
In words: LTEA_HepaRG_FAS: Life Technologies and Expression Analysis (LTEA) Assay for Fas cell surface death receptor (FAS) using HepaRG (AID 2283447). The conditions noted are these: mRNA level, 48 h; actives raise or lower the signal. An outline of the steps: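 Differentiated human HepaRG cells, pre-cultured 48 h, were exposed in duplicate for 48 h to 8-point half-log concentrations (top 100 uM, 0.5% DMSO) in serum-free induction medium; FAS mRNA measured by qRT-PCR, normalized to ACTB/GAPDH/POLR2A, bidirectional fit versus DMSO.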

Read-out in assay [2]: Fatty acid synthase (Homo sapiens) (UniProt P49327)
The experiment in a line: LTEA_HepaRG_FASN: Life Technologies and Expression Analysis (LTEA) Assay for Fatty Acid Synthase (FASN) using HepaRG (AID 2283448). The conditions noted are these: mRNA level, 48 h; actives raise or lower the signal. An outline of the steps: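 FASN expression changes, up or down relative to 0.5% DMSO, were measured by qRT-PCR in human HepaRG cells after 48 h treatment with chemicals at eight concentrations (half-log steps from 100 uM).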

Read-out in assay [3]: Cyclin D2 (CCND2), CCND2 (gene 894)
In words: LTEA_HepaRG_CCND2: Life Technologies and Expression Analysis (LTEA) Assay for Cyclin D2 (CCND2) using HepaRG (AID 2283449).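 Note: CCND2 transcript measured by TaqMan qRT-PCR and normalised to three housekeeping genes.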 To be noted: mRNA level, 48 h; actives raise or lower the signal. The method in brief:
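Differentiated human HepaRG cells were exposed for 48 h in serum-free induction medium to eight half-log concentrations topping at 100 uM (0.5% DMSO vehicle). CCND2 mRNA was quantified by TaqMan qRT-PCR, normalised to ACTB, GAPDH and POLR2A, and fitted bidirectionally against DMSO.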

Read-out in assay [4]: Cyclin Dependent Kinase Inhibitor 1A (CDKN1A), CDKN1A (gene 1026)
In words: LTEA_HepaRG_CDKN1A: Life Technologies and Expression Analysis (LTEA) Assay for Cyclin Dependent Kinase Inhibitor 1A (CDKN1A) using HepaRG (AID 2283450). The conditions noted are these: mRNA level, 48 h; actives raise or lower the signal. An outline of the steps:
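Expression quantified by Fluidigm qRT-PCR with ACTB, GAPDH and POLR2A normalization, fitted bidirectionally against 0.5% DMSO. Cells: HepaRG, plated 48 h then treated 48 h in serum-free induction medium, top concentration 100 uM with half-log dilutions.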

Read-out in assay [5]: Cyclin D1 (CCND1), CCND1 (gene 595)
In words: LTEA_HepaRG_CCND1: Life Technologies and Expression Analysis (LTEA) Assay for Cyclin D1 (CCND1) using HepaRG (AID 2283451). To be noted: mRNA level, 48 h; actives raise or lower the signal. The method in brief:
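Expression of CCND1 was quantified by qRT-PCR on Fluidigm arrays using ACTB, GAPDH and POLR2A as reference genes. HepaRG cultures, plated 48 h beforehand, were dosed for 48 h at up to 100 uM (half-log, 8 points) in 0.5% DMSO.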

Read-out in assay [6]: catalase (CAT), CAT (gene 847)
The experiment in a line: LTEA_HepaRG_CAT: Life Technologies and Expression Analysis (LTEA) Assay for catalase (CAT) using HepaRG (AID 2283452). The conditions noted are these: mRNA level, 48 h; actives raise or lower the signal. An outline of the steps:
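Differentiated HepaRG cells in serum-free induction medium were dosed 48 h in duplicate, eight half-log concentrations from 100 uM in 0.5% DMSO. Transcript measured by TaqMan qRT-PCR, normalised to ACTB/GAPDH/POLR2A, fitted bidirectionally against DMSO.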

Read-out in assay [7]: flavin-containing dimethylaniline monooxygenases 3 (FMO3), FMO3 (gene 2328)
The experiment in a line: LTEA_HepaRG_FMO3: Life Technologies and Expression Analysis (LTEA) Assay for flavin-containing dimethylaniline monooxygenases 3 (FMO3) using HepaRG (AID 2283453). To be noted: mRNA level, 48 h; actives raise or lower the signal. An outline of the steps:
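Differentiated HepaRG cells in serum-free induction medium, exposed 48 h in duplicate to 8 half-log concentrations up to 100 uM in 0.5% DMSO. FMO3 mRNA by qRT-PCR, normalized to ACTB, GAPDH, POLR2A; bidirectional fit vs DMSO.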

Read-out in assay [8]: CFLAR gene, CFLAR (gene 8837)
In words: LTEA_HepaRG_CFLAR: Life Technologies and Expression Analysis (LTEA) Assay for CFLAR gene using HepaRG (AID 2283455). To be noted: mRNA level, 48 h; actives raise or lower the signal. An outline of the steps: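 HepaRG cells were plated for 48 h, switched to serum-free induction medium, then exposed in duplicate for 48 h to 8 concentrations (top 100 uM, half-log steps, 0.5% DMSO). CFLAR mRNA was measured by qRT-PCR, normalized to ACTB, GAPDH and POLR2A.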

Read-out in assay [9]: Forkhead box O1 (FOXO1), FOXO1 (gene 2308)
The experiment in a line: LTEA_HepaRG_FOXO1: Life Technologies and Expression Analysis (LTEA) Assay for Forkhead box O1 (FOXO1) using HepaRG (AID 2283456). To be noted: mRNA level, 48 h; actives raise or lower the signal. An outline of the steps: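 Differentiated human HepaRG cells in serum-free induction medium were exposed in duplicate for 48 h to eight half-log concentrations (top 100 uM, 0.5% DMSO). FOXO1 mRNA was measured by TaqMan qRT-PCR, normalised to ACTB, GAPDH and POLR2A, and fitted bidirectionally against DMSO.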

Read-out in assay [10]: growth arrest and DNA damage 45 (GADD45A), GADD45A (gene 1647)
In words: LTEA_HepaRG_GADD45A: Life Technologies and Expression Analysis (LTEA) Assay for growth arrest and DNA damage 45 (GADD45A) using HepaRG (AID 2283458). To be noted: mRNA level, 48 h; actives raise or lower the signal. An outline of the steps: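 Cells plated and cultured 48 h, switched to serum-free induction medium, then dosed for 48 h (100 uM top, half-log dilutions, 0.5% DMSO). RNA was isolated and transcript measured by Fluidigm qRT-PCR.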

Read-out in assay [11]: Forkhead box O3 (FOXO3), FOXO3 (gene 2309)
In words: LTEA_HepaRG_FOXO3: Life Technologies and Expression Analysis (LTEA) Assay for Forkhead box O3 (FOXO3) using HepaRG (AID 2283459). To be noted: mRNA level, 48 h; actives raise or lower the signal. An outline of the steps: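 Differentiated human HepaRG cells in serum-free induction medium were exposed in duplicate for 48 h to eight half-log concentrations up to 100 uM in 0.5% DMSO. FOXO3 mRNA was quantified by qRT-PCR, normalized to ACTB, GAPDH and POLR2A, with bidirectional fitting versus DMSO.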

Read-out in assay [12]: ABC Transporter (ABCB1), ABCB1 (gene 5243)
In words: LTEA_HepaRG_ABCB1: Life Technologies and Expression Analysis (LTEA) Assay for ABC Transporter (ABCB1) using HepaRG (AID 2283460). The conditions noted are these: mRNA level, 48 h; actives raise or lower the signal. An outline of the steps:
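Differentiated human HepaRG cells, plated 48 h then switched to serum-free induction medium, were exposed in duplicate to eight half-log concentrations up to 100 uM in 0.5% DMSO for 48 h. ABCB1 mRNA was measured by TaqMan qRT-PCR, normalized to ACTB/GAPDH/POLR2A.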

Read-out in assay [13]: growth arrest and DNA damage 45 (GADD45B), GADD45B (gene 4616)
In words: LTEA_HepaRG_GADD45B: Life Technologies and Expression Analysis (LTEA) Assay for growth arrest and DNA damage 45 (GADD45B) using HepaRG (AID 2283461). The conditions noted are these: mRNA level, 48 h; actives raise or lower the signal. The method in brief: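 Transcript level quantified by Fluidigm TaqMan qRT-PCR with three housekeeping genes for normalization, analyzed for up- or down-regulation against 0.5% DMSO. HepaRG cultures dosed 48 h at eight half-log concentrations up to 100 uM, duplicates.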

Read-out in assay [14]: ABC Transporter (ABCC3), ABCC3 (gene 8714)
In words: LTEA_HepaRG_ABCC3: Life Technologies and Expression Analysis (LTEA) Assay for ABC Transporter (ABCC3) using HepaRG (AID 2283462). The conditions noted are these: mRNA level, 48 h; actives raise or lower the signal. The method in brief:
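Transcript level by TaqMan qRT-PCR, normalised to three housekeeping genes, fitted in both directions relative to vehicle. Chemicals tested in duplicate at eight half-log concentrations up to 100 uM for 48 h on HepaRG cells (0.5% DMSO).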

Read-out in assay [15]: ABC Transporter (ABCC2), ABCC2 (gene 1244)
In words: LTEA_HepaRG_ABCC2: Life Technologies and Expression Analysis (LTEA) Assay for ABC Transporter (ABCC2) using HepaRG (AID 2283464). The conditions noted are these: mRNA level, 48 h; actives raise or lower the signal. An outline of the steps: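 Endpoint is ABCC2 transcript level from qRT-PCR, normalized to three housekeeping genes and fitted bidirectionally relative to DMSO. Human HepaRG cells received test chemical for 48 h at up to 100 uM (8 points, half-log steps, 0.5% DMSO), duplicate wells.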

Read-out in assay [16]: ATP-citrate lyase (ACLY), ACLY (gene 47)
In words: LTEA_HepaRG_ACLY: Life Technologies and Expression Analysis (LTEA) Assay for ATP-citrate lyase (ACLY) using HepaRG (AID 2283466). To be noted: mRNA level, 48 h; actives raise or lower the signal. The method in brief: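 Differentiated human HepaRG cells in serum-free induction medium exposed 48 h, in duplicate, to eight half-log concentrations from 100 uM top in 0.5% DMSO; ACLY mRNA measured by qRT-PCR, normalized to ACTB, GAPDH, POLR2A, fitted bidirectionally versus DMSO.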

Assay [17] is described as follows: CEETOX_H295R_PROG: CeeTox H295R High-throughput Steroidogenesis Assay for Progesterone (PROG) (AID 2283442).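 For AC50: human H295R adrenal cells primed with 10 µM forskolin before dosing.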 The conditions noted are these: actives raise or lower the signal. An outline of the steps:
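Progesterone secreted by human H295R cells was measured by LC-MS/MS following 48 h chemical exposure at 0.1% DMSO, preceded by 48 h forskolin (10 uM) stimulation. Same-well MTT viability; cytotoxic concentrations diluted 10- or 100-fold and retested.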

The structures appear in SMILES notation. Active and inactive are the calls of the source. Rule for the calls: active = hit-call score of the fitted dose curve at least 0.9, where 1 is the maximum; inactive = score below 0.9.

Fatty acid synthase (Homo sapiens), sequence (P49327 whole entry, looked up): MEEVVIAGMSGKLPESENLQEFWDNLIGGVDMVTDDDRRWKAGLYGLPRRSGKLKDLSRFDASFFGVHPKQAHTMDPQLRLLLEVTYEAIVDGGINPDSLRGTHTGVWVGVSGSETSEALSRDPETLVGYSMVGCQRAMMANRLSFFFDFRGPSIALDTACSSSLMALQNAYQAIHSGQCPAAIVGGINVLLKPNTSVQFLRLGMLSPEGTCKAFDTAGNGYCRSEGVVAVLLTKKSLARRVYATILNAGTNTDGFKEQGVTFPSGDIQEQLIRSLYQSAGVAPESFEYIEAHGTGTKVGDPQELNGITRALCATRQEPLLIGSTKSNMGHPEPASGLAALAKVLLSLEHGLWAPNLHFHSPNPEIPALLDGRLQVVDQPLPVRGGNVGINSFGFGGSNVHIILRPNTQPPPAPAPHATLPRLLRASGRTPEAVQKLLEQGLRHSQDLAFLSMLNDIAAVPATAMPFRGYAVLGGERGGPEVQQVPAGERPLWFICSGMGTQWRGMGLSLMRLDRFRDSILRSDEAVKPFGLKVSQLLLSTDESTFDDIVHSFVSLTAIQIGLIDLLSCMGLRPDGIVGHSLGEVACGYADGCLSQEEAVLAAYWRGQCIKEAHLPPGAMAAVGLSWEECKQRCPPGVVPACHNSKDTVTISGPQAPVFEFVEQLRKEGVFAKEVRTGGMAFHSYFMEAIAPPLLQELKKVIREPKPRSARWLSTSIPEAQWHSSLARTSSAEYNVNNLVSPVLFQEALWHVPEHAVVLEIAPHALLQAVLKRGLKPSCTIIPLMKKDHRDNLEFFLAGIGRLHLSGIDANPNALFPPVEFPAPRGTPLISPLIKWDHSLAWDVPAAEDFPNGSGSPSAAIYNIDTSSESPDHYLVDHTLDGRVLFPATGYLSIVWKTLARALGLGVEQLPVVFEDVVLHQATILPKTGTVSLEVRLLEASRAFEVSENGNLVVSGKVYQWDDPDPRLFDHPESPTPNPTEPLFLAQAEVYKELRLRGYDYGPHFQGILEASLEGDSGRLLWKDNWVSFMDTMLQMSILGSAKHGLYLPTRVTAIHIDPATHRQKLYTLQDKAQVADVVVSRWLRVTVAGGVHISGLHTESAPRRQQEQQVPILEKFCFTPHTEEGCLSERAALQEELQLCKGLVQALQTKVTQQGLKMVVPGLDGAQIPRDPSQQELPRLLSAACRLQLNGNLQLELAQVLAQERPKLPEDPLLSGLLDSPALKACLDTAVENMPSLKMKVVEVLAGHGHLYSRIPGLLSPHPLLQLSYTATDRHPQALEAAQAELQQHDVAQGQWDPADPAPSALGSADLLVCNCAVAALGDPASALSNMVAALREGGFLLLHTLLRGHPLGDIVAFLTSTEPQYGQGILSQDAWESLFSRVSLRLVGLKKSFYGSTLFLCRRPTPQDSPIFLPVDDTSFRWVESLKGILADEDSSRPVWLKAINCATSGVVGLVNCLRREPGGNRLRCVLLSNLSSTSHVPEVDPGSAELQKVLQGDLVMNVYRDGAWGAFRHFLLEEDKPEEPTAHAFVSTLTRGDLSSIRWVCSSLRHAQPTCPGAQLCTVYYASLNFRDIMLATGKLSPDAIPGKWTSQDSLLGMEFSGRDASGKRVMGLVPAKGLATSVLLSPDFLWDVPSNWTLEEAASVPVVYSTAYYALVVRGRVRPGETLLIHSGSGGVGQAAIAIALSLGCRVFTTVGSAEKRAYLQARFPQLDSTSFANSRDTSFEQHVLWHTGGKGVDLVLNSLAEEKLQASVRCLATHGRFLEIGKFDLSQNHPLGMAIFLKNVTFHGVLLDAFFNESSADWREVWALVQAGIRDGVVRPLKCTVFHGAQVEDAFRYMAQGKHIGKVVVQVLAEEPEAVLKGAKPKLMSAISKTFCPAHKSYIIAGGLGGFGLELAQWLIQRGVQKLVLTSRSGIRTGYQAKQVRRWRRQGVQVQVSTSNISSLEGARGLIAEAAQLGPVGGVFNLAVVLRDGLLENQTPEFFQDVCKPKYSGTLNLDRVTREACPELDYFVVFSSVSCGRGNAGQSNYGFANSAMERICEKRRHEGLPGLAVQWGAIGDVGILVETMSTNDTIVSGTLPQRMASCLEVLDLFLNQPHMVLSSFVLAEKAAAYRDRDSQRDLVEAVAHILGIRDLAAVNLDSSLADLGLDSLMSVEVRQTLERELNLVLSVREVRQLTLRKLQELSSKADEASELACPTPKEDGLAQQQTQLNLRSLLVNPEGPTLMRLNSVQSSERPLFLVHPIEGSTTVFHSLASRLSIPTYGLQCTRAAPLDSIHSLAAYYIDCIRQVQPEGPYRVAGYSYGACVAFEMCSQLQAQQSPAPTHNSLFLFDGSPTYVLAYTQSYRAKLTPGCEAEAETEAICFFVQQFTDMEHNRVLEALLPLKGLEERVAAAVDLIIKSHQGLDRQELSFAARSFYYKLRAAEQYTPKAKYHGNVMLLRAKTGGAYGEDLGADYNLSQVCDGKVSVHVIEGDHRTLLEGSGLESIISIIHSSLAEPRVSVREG

A word on the AC50: it is the concentration giving half of the maximal activity seen. Turning to `CCCCc1oc2ccccc2c1C(=O)c1cc(I)c(OCCN(CC)CC)c(I)c1`, the half-maximal activity concentration (AC50) in [1] was 66.6 µM (active); in [2] it was 9.27 µM (active); in [4], 68.3 µM (active); in assay [6] it was 37.8 µM (active); in [7] it was 48.6 µM (active); in [8] it was 62.4 µM (active). For the same compound, the AC50 in assay [10] is 59.1 µM (active); in [13], 59.6 µM (active); in assay [14], 22.4 µM (active); in assay [15] it was 68.8 µM (active); in assay [16], 59.4 µM (active). The result in assay [3], in assay [5], in [9], in assay [11] and in assay [12] was inactive.
For `CC(C)(C)c1ccc(O)c(O)c1`, in [17], the concentration at half-maximal activity (AC50) is 32.3 µM (active).
Turning to `CN(C)CCOC(c1ccccc1)c1ccccc1`, the compound was classed as inactive in assay [1], in assay [4], in [5], in assay [6], in assay [7] and in assay [8]. Further, the result in assay [9], in assay [10], in [11], in assay [12], in assay [13] and in assay [14] was inactive. For the same compound, in assay [15], the call was inactive. Besides, the AC50 is 50 µM (active) in assay [2] and 81.6 µM (active) in assay [16].
Take `COc1cccc(O)c1`: the compound was classed as inactive in [17].

Source of the values: PubChem BioAssay (EPA / NIEHS).
